Experiment [1] is described as follows: NCI Yeast Anticancer Drug Screen. Data for the rad50 strain (AID 155).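 Also: 0% = growth of vehicle-only cultures of the same strain.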 As to conditions: S. cerevisiae rad50 strain growth inhibition, stronger effect = higher value. The method, boiled down:
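Genetically altered yeast (DNA repair pathway); compound treatment; growth inhibition vs vehicle ctrl.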

A short description of experiment [2]: NCI Yeast Anticancer Drug Screen. Data for the mec2-1 strain (AID 157). As to conditions: S. cerevisiae mec2-1 strain, stronger effect = higher value. The method, boiled down:
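Readout is yeast growth inhibition, normalised to vehicle-treated controls, in the mec2-1 strain exposed to compound.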

The nature of experiment [3]: NCI Yeast Anticancer Drug Screen. Data for the sgs1 mgt1 strain (AID 161).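 Also: 0% = growth of cultures given vehicle only.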 Conditions: S. cerevisiae sgs1 mgt1 strain, stronger effect = higher value. The method, boiled down: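 Growth of a repair-deficient yeast mutant was monitored after compound treatment and expressed as inhibition relative to vehicle-treated cultures.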
Experiment [4] can be described thus: NCI Yeast Anticancer Drug Screen. Data for the cln2 rad14 strain (AID 165).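 Also: 0% = growth equal to vehicle treated cultures.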 Conditions: S. cerevisiae cln2 rad14 strain, stronger effect = higher value. Put shortly: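 Relative to vehicle controls, growth inhibition of compound-treated cln2 rad14 yeast was recorded.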
Experiment [5] can be described thus: NCI Yeast Anticancer Drug Screen. Data for the bub3 strain (AID 167). Conditions: S. cerevisiae bub3 mutant strain, stronger effect = higher value. The method, boiled down:
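Yeast carrying a defined mutation is treated with each compound, and growth is compared with that of vehicle-exposed cells to give inhibition.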

Experiment [6] is described as follows: NCI Yeast Anticancer Drug Screen. Data for the mlh1 rad18 strain (AID 175). Conditions: S. cerevisiae mlh1 rad18 strain growth inhibition, stronger effect = higher value. The method, boiled down:
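Test agents were incubated with a yeast strain of defined genotype (DNA damage repair defect). Inhibition of growth was derived by comparison with vehicle-exposed cultures.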

Setting [7] is: at 5.0 µM (retest, dose inferred, filed as 0.5).
The mark [8] stands for this setting: at 50.0 µM (retest, dose inferred, filed as 5.0).

This is part of a sample that, as a whole, favours compounds with a hit. Of some 79,000 tested, about 15% had one in any assay. Values without a mark were called inactive. Active and inactive are the calls of the source. Rule as the data show it: active = growth inhibition above about 70%; inactive = the rest.

With `O=C1Oc2ccccc2C(=O)/C1=C/N1C(=O)/C(=C/c2ccc([N+](=O)[O-])cc2)SC1=S`, the growth inhibition in experiment [1] (setting [7]) is 2%; in experiment [1] (setting [8]), 68%; in experiment [1] (at 50.0 µM) it was 82.5% (active); in experiment [2] (setting [7]), -4%; in experiment [2] (setting [8]) it was 82% (active); in experiment [2] (at 50.0 µM), 90% (active). For the same molecule, the growth inhibition is 22% in experiment [3] (setting [7]); 93% (active) in experiment [3] (setting [8]); 96.7% (active) in experiment [3] (at 50.0 µM); 3% in experiment [4] (setting [7]); 83% (active) in experiment [4] (setting [8]); 92.1% (active) in experiment [4] (at 50.0 µM). Besides, the growth inhibition in experiment [5] (setting [7]) was 7%; in experiment [5] (setting [8]) it was 49%; in experiment [5] (at 50.0 µM), 85% (active); in experiment [6] (setting [7]) it was 11%; in experiment [6] (setting [8]), 77% (active); in experiment [6] (at 50.0 µM) it was 86.3% (active).

`Brc1cccc[n+]1Cc1cc2ccccc2c2ccccc12`: the growth inhibition in experiment [1] (setting [7]) is 0%; in experiment [1] (setting [8]) it was 91% (active); in experiment [1] (at 50.0 µM), 97.2% (active); in experiment [2] (setting [7]), 32%; in experiment [2] (setting [8]) it was 74% (active); in experiment [2] (at 50.0 µM), 97.5% (active). The growth inhibition is 0% in experiment [3] (setting [7]); 88% (active) in experiment [3] (setting [8]); 98.6% (active) in experiment [3] (at 50.0 µM); -5% in experiment [4] (setting [7]); 70% (active) in experiment [4] (setting [8]); 94.5% (active) in experiment [4] (at 50.0 µM). Also, the growth inhibition in experiment [5] (setting [7]) is -12%; in experiment [5] (setting [8]), 91% (active); in experiment [5] (at 50.0 µM), 97.5% (active); in experiment [6] (setting [7]), 1%; in experiment [6] (setting [8]), 88% (active); in experiment [6] (at 50.0 µM), 97.9% (active).

For `COc1ccc2c(c1)[n+]([O-])c(S(=O)(=O)c1ccc(C)cc1)c(N)[n+]2[O-]`, the growth inhibition in experiment [1] (setting [7]) was 4%; in experiment [1] (setting [8]) it was 80% (active); in experiment [1] (at 50.0 µM), 99.2% (active); in experiment [2] (setting [7]), 18%; in experiment [2] (setting [8]) it was 80% (active); in experiment [2] (at 50.0 µM) it was 98.8% (active). Further, the growth inhibition in experiment [3] (setting [7]) was 35%; in experiment [3] (setting [8]) it was 96% (active); in experiment [3] (at 50.0 µM), 96% (active); in experiment [4] (setting [7]) it was 16%; in experiment [4] (setting [8]), 66%; in experiment [4] (at 50.0 µM), 99% (active). For the same molecule, the growth inhibition in experiment [5] (setting [7]) is 50%; in experiment [5] (setting [8]), 96% (active); in experiment [5] (at 50.0 µM) it was 99% (active); in experiment [6] (setting [7]), 36%; in experiment [6] (setting [8]) it was 95% (active); in experiment [6] (at 50.0 µM) it was 99% (active).

For `CC(C)(C)OC(=O)CSC#N`, the growth inhibition in experiment [1] (setting [7]) is 11%; in experiment [1] (setting [8]), 93% (active); in experiment [1] (at 50.0 µM), 67.3%; in experiment [2] (setting [7]), 16%; in experiment [2] (setting [8]), 95% (active); in experiment [2] (at 50.0 µM), 66.2%. For the same molecule, the growth inhibition in experiment [3] (setting [7]) is 9%; in experiment [3] (setting [8]), 96% (active); in experiment [3] (at 50.0 µM) it was 90.5% (active); in experiment [4] (setting [7]), 8%; in experiment [4] (setting [8]), 39%; in experiment [4] (at 50.0 µM), 3.75%. Also, the growth inhibition in experiment [5] (setting [7]) was 12%; in experiment [5] (setting [8]) it was 94% (active); in experiment [5] (at 50.0 µM), 69.2%; in experiment [6] (setting [7]), 15%; in experiment [6] (setting [8]), 92% (active); in experiment [6] (at 50.0 µM), 55.5%.

In the case of `O=C(/C=C/c1ccc2c(c1)OCO2)c1ccc(O)cc1`, the growth inhibition in experiment [1] (setting [7]) was -27%; in experiment [1] (setting [8]) it was -21%; in experiment [1] (at 50.0 µM) it was 61%; in experiment [2] (setting [7]), -13%; in experiment [2] (setting [8]), 21%; in experiment [2] (at 50.0 µM), 44%. Also, the growth inhibition is -27% in experiment [3] (setting [7]); -31% in experiment [3] (setting [8]); 40.8% in experiment [3] (at 50.0 µM); -7% in experiment [4] (setting [7]); -11% in experiment [4] (setting [8]); 65.2% in experiment [4] (at 50.0 µM). The growth inhibition is -32% in experiment [5] (setting [7]); 5% in experiment [5] (setting [8]); 61.5% in experiment [5] (at 50.0 µM); -33% in experiment [6] (setting [7]); -17% in experiment [6] (setting [8]); 14.6% in experiment [6] (at 50.0 µM).

In the case of `CCOC(=O)C1(Br)CCN(S(=O)(=O)c2ccc(C)cc2)c2ccccc2C1=O` (configuration not stated), the growth inhibition in experiment [1] (setting [7]) is 1%; in experiment [1] (setting [8]), 90% (active); in experiment [1] (at 50.0 µM), 96.5% (active); in experiment [2] (setting [7]) it was 10%; in experiment [2] (setting [8]), 97% (active); in experiment [2] (at 50.0 µM), 98% (active). The growth inhibition in experiment [3] (setting [7]) is -7%; in experiment [3] (setting [8]), 96% (active); in experiment [3] (at 50.0 µM) it was 97.8% (active); in experiment [4] (setting [7]), -6%; in experiment [4] (setting [8]) it was 66%; in experiment [4] (at 50.0 µM), 95.2% (active). In addition, the growth inhibition was -3% in experiment [5] (setting [7]); 95% (active) in experiment [5] (setting [8]); 97.5% (active) in experiment [5] (at 50.0 µM); 18% in experiment [6] (setting [7]); 97% (active) in experiment [6] (setting [8]); 98.4% (active) in experiment [6] (at 50.0 µM).

Regarding `O=C1/C(=C/c2ccc(Cl)c(Cl)c2)CN(C(=O)CCN2CCOCC2)C/C1=C\c1ccc(Cl)c(Cl)c1`, the growth inhibition in experiment [1] (setting [7]) was 99% (active); in experiment [1] (setting [8]), 86% (active); in experiment [1] (at 50.0 µM) it was 41%; in experiment [2] (setting [7]), 99% (active); in experiment [2] (setting [8]) it was 94% (active); in experiment [2] (at 50.0 µM), 85.8% (active). For the same molecule, the growth inhibition in experiment [3] (setting [7]) is 99% (active); in experiment [3] (setting [8]) it was 92% (active); in experiment [3] (at 50.0 µM), 85.2% (active); in experiment [4] (setting [7]), 90% (active); in experiment [4] (setting [8]), 89% (active); in experiment [4] (at 50.0 µM), 87.3% (active). Moreover, the growth inhibition is 99% (active) in experiment [5] (setting [7]); 89% (active) in experiment [5] (setting [8]); 89% (active) in experiment [5] (at 50.0 µM); 99% (active) in experiment [6] (setting [7]); 88% (active) in experiment [6] (setting [8]); 87.5% (active) in experiment [6] (at 50.0 µM).

As for `O=C(O)c1ccccc1N=N/C(=N\Nc1cc(S(=O)(=O)O)ccc1O)c1ccccc1`, the growth inhibition in experiment [1] (setting [7]) is -7%; in experiment [1] (setting [8]), 85% (active); in experiment [1] (at 50.0 µM), 48.4%; in experiment [2] (setting [7]) it was -5%; in experiment [2] (setting [8]), 49%; in experiment [2] (at 50.0 µM) it was 20.5%. For the same molecule, the growth inhibition is -3% in experiment [3] (setting [7]); 95% (active) in experiment [3] (setting [8]); 46.5% in experiment [3] (at 50.0 µM); -3% in experiment [4] (setting [7]); 47% in experiment [4] (setting [8]); -32% in experiment [4] (at 50.0 µM). For the same molecule, the growth inhibition in experiment [5] (setting [7]) is 1%; in experiment [5] (setting [8]) it was 97% (active); in experiment [5] (at 50.0 µM) it was 38.8%; in experiment [6] (setting [7]), -4%; in experiment [6] (setting [8]), 74% (active); in experiment [6] (at 50.0 µM), 44.5%.

Regarding `C=CS(=O)(=O)c1ccc(C)cc1`, the growth inhibition in experiment [1] (setting [7]) was 0%; in experiment [1] (setting [8]), 49%; in experiment [1] (at 50.0 µM), 84% (active); in experiment [2] (setting [7]), 6%; in experiment [2] (setting [8]) it was 70% (active); in experiment [2] (at 50.0 µM), 78.7% (active). The growth inhibition is 7% in experiment [3] (setting [7]); 55% in experiment [3] (setting [8]); 81.4% (active) in experiment [3] (at 50.0 µM); 5% in experiment [4] (setting [7]); 31% in experiment [4] (setting [8]); 37.2% in experiment [4] (at 50.0 µM). The growth inhibition was 4% in experiment [5] (setting [7]); 61% in experiment [5] (setting [8]); 75.8% (active) in experiment [5] (at 50.0 µM); 6% in experiment [6] (setting [7]); 87% (active) in experiment [6] (setting [8]); 88.5% (active) in experiment [6] (at 50.0 µM).

The values are drawn from PubChem BioAssay (NCI).
